Where a structure was tested more than once in an assay, its records may differ in their call. Calls of active or inactive are those of the source. The calls were made as follows: active = hit-call score of the fitted dose curve at least 0.9, where 1 is the maximum; inactive = score below 0.9.
read-out: Pselectin, SELP (gene 6403); experiment: BSK_4H_Pselectin: BioMAP Diversity Plus: 4H Assay for Pselectin Biomarker Activity (AID 2283026); settings: primary human endothelial cells (HUVEC); actives raise or lower the signal
Experimental: BSK_4H is a cell-based, multiplexed-readout assay that uses umbilical vein endothelium, a human vascular primary cell, with measurements taken at 24 hours after chemical dosing in a 96-well plate.BSK_4H_Pselectin is an assay component measured in the BSK_4H assay. It measures P-Selectin antibody related to regulation of gene expression using ELISA technology.Data from the assay component BSK_4H_Pselectin was analyzed into 1 assay endpoint. This assay endpoint, BSK_4H_Pselectin, was analyzed with bidirectional fitting relative to DMSO as the negative control and baseline of activity. Using a type of binding reporter, gain or loss-of-signal activity can be used to understand changes in the signaling as they relate to the gene SELP. Furthermore, this assay endpoint can be referred to as a primary readout, because this assay has produced multiple assay endpoints where this one serves a signaling function. To generalize the intended target to other relatable targets, this assay endpoint is annotated to the cell adhesion molecules intended target family, where the subfamily is selectins.
The levels of cell surface (or secreted, indicated by the prefix "s") biomarker endpoints were measured by ELISA. Overt cytotoxicity to cells in confluent adherent cultures (all systems other than the BT system) was assessed by measuring total protein levels using sulforhodamine B (SRB) staining in parallel cultures at the time of biomarker measurements, indicated as SRB endpoints. For proliferation assays for adherent cell types, individual cell types are cultured at sub-confluence and relative cell numbers quantified by SRB staining at time points optimized for each system (48 h: 3C and CASM3C systems; 72 h: BT and HDF3CGF systems; 96 h: SAg system). SRB was performed by staining cells with 0.1% SRB after fixation with 10% TCA and reading wells at 560 nm.Viability and proliferation of PBMC (T cells) was quantified by Alamar Blue reduction for the SAg and BT systems. For PBMC viability (referred to as PBMC Cytotoxicity within the assay endpoint names), cells were plated (75,000/well in a 96-well plate) and then chemical samples added for 1 h before addition of activators, SEB and TSST-1 (20 ng/mL final concentration each). Cells were incubated for 90 h. Then, Alamar Blue (20 uL/well) (Invitrogen, Cat DAL1100) was added for 6 h, and the plates were read with a fluorescence microplate reader at 546/580 nm (excitation/emission). For PBMC proliferation, cells were plated and activated as above but incubated for only 16 h prior to addition of Alamar Blue. Plates were read after 6 h.

SMILES | outcome | AC50
CCOP(=S)(NC(C)C)Oc1ccccc1C(=O)OC(C)C (stereo unspecified) | inactive | 
O=[N+]([O-])c1ccccc1 | inactive | 
FC(F)(F)C(F)(C(F)(F)F)C(F)(F)C(F)(F)CC1CO1 (stereo unspecified) | inactive | 
O=S1(=O)OCC2C(CO1)C1(Cl)C(Cl)=C(Cl)C2(Cl)C1(Cl)Cl (stereo unspecified) |  | 12.2 µM (active)
Cc1c([N+](=O)[O-])cc2c(c1[N+](=O)[O-])C(C)(C)CC2(C)C | inactive | 
CCCN(CCC)c1c([N+](=O)[O-])cc(C(C)C)cc1[N+](=O)[O-] | inactive | 
O=c1ssc(Cl)c1Cl |  | 4.74 µM (active)
CCOc1ccc(C(C)(C)COCc2cccc(Oc3ccccc3)c2)cc1 | inactive | 
c1cc2c3c(cccc3c1)CC2 | inactive | 
CC(C)(C)c1ccccc1OP(=O)(Oc1ccccc1)Oc1ccccc1 |  | 20 µM (active)
ClC(Cl)(Cl)c1ccccc1 | inactive | 
CCOS(=O)(=O)OCC | inactive | 
[N-]=[N+]=[N-] | inactive | 
CCNc1nc(Cl)nc(NC(C)(C)C)n1 | inactive | 
ClC(Cl)c1ccccc1 | inactive | 
CCOP(=S)(OCC)SCSCC | inactive | 
ClC1=C(Cl)C2(Cl)C3C(Cl)C(Cl)CC3C1(Cl)C2(Cl)Cl (stereo unspecified) |  | 24.7 µM (active)
COP(N)(=S)OC | inactive | 
Cc1cccc(N)c1 | inactive | 
CC(Cl)CN(C)C (stereo unspecified) | inactive | 

SMILES | outcome | AC50
c1ccc2c(c1)Nc1ccccc1S2 | inactive | 
OCC(F)(F)OC(F)(F)C(F)(F)OC(F)(F)C(F)(F)OC(F)(F)CO | inactive | 
O=C(O)C(Cl)Cl | inactive | 
ClC(Cl)=C(c1ccc(Cl)cc1)c1ccccc1Cl |  | 10.6 µM (active)
CCOP(=S)(OCC)SCn1nnc2ccccc2c1=O | inactive | 
C=CC(=O)OCC(CC)(COC(=O)C=C)COC(=O)C=C |  | 2.25 µM (active)
Nc1ccc(Cl)cc1 | inactive | 
CCOP(=S)(S)OCC | inactive | 
CCCCN(CCCC)N=O | inactive | 
Cc1ccc([N+](=O)[O-])cc1C | inactive | 
N#Cc1c(-c2ccc(Cl)cc2)[nH]c(C(F)(F)F)c1Br |  | 0.117 µM (active)
OCC1CO1 (stereo unspecified) | inactive | 
O=C(O)C(F)(F)C(F)(F)C(=O)O | inactive | 
CCCCC(CC)COP(=O)(Oc1ccccc1)Oc1ccccc1 (stereo unspecified) |  | 12.3 µM (active)
CC(Cc1ccc(OCC(=O)O)cc1)NCC(O)c1csc(C(F)(F)F)n1 (stereo unspecified) | inactive | 
Nc1cc2c3c(c1)C(c1ccccc1)=N[C@@H](NC(=O)c1cccnc1)C(=O)N3CC2 | inactive | 
Cc1ccc(O)cc1C | inactive | 
O=P(OCC(Br)CBr)(OCC(Br)CBr)OCC(Br)CBr (stereo unspecified) | inactive | 
c1ccc(OP(Oc2ccccc2)Oc2ccccc2)cc1 | inactive | 
C=CC(=O)OCC(F)(F)C(F)F | inactive | 19.2 µM (active)

From PubChem BioAssay (EPA / NIEHS)
